Reference: PubChem BioAssay (EPA / NIEHS)
Active and inactive are the calls of the source. Rule for the calls: active = hit-call score of the fitted dose curve at least 0.9, where 1 is the maximum; inactive = score below 0.9.

What follows are compounds tested on growth arrest and DNA damage 45 (GADD45B), GADD45B (gene 4616) (assay: LTEA_HepaRG_GADD45B: Life Technologies and Expression Analysis (LTEA) Assay for growth arrest and DNA damage 45 (GADD45B) using HepaRG (AID 2283461)). Settings: mRNA level, 48 h; actives raise or lower the signal.
Summary of the method: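 HepaRG, ~100,000 cells/well, 48 h plating; serum-free induction medium; cpd 100 uM top, half-log x8, 0.5% DMSO, duplicate, 48 h; lysis in RLT, RNA isolation, qRT-PCR; norm ACTB/GAPDH/POLR2A; bidirectional fit vs DMSO.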

Row | Structure (SMILES) | AC50 | outcome
1 | CNC(=O)Oc1cccc2c1OC(C)(C)C2 | 50 µM (active) | –
2 | CCCCCOC(=O)c1ccccc1C(=O)OCCCCC | – | inactive
3 | CC(C)N(Cc1ccccc1)C(=O)C(C)(C)C | – | inactive
4 | COP(=S)(OC)SCN1C(=O)c2ccccc2C1=O | – | inactive
5 | CC(C)(O)c1cnn2c(-c3ccc(F)c(-c4c(F)cccc4C#N)c3)cnc2n1 | – | inactive
6 | Nc1ccc(Oc2ccc(N)cc2)cc1 | – | inactive
7 | Nc1ccc(Cl)cc1N | 13.3 µM (active) | –
8 | Oc1ccc2ccc3cccc4ccc1c2c34 | – | inactive
9 | Cn1cc(-c2ccccc2)c(=O)c(-c2cccc(C(F)(F)F)c2)c1 | – | inactive
10 | Cc1cc(N=Nc2ccccc2C)ccc1N | 7.67 µM (active) | –
11 | C[C@]12C=CC3=C4CCC(=O)C=C4CC[C@H]3[C@@H]1CC[C@@H]2O | – | inactive
12 | O=C(Nc1ccccc1)c1ccccc1I | 17.1 µM (active) | –
13 | CC(C)(C)C(O)(CCc1ccc(Cl)cc1)Cn1cncn1 (stereo not drawn) | – | inactive
14 | CCOc1cccc(C2(N3CCN(c4ccccc4)CC3)CCC(C)CC2)c1 (stereo not drawn) | – | inactive
15 | CCCCCCCCCCCCCN1CC(C)OC(C)C1 (stereo not drawn) | – | inactive
16 | CCC(C)c1ccc(O)cc1 (stereo not drawn) | – | inactive
17 | N#CC(Br)(Br)C(N)=O | – | inactive
18 | c1ccc(NNc2ccccc2)cc1 | 50 µM (active) | –
19 | Nc1ccc(N=Nc2ccccc2)cc1 | 29 µM (active) | –
20 | Cc1ccc(N)c(N)c1 | – | inactive
21 | O=P(OCCCl)(OCCCl)OCCCl | – | inactive
22 | O=C(Oc1ccc(Br)cc1)N1CCN2CCC1CC2 | – | inactive
23 | Nc1ccc(Cc2ccc(N)cc2)cc1 | – | inactive
24 | Cc1ccc(N=C=O)cc1N=C=O | – | inactive
25 | Cc1cccc(N)c1N | 64 µM (active) | –
26 | [As]#[In] | – | inactive
27 | O=[N+]([O-])c1ccc(Oc2ccc(Cl)cc2Cl)cc1 | – | inactive

Each compound was assayed on ABC Transporter (ABCC3), ABCC3 (gene 8714) (assay: LTEA_HepaRG_ABCC3: Life Technologies and Expression Analysis (LTEA) Assay for ABC Transporter (ABCC3) using HepaRG (AID 2283462)). Settings: mRNA level, 48 h; actives raise or lower the signal.
Summary of the method: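 Human HepaRG, 48 h dosing, 8-pt half-log series from 100 uM, 0.5% DMSO vehicle, duplicates. ABCC3 mRNA by TaqMan qRT-PCR, housekeeping-normalized; bidirectional curve fit vs DMSO.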

Row | Structure (SMILES) | outcome | AC50
28 | CNC(=O)Oc1cccc2c1OC(C)(C)C2 | inactive | –
29 | CCCCCOC(=O)c1ccccc1C(=O)OCCCCC | inactive | –
30 | CC(C)N(Cc1ccccc1)C(=O)C(C)(C)C | inactive | –
31 | COP(=S)(OC)SCN1C(=O)c2ccccc2C1=O | inactive | –
32 | CC(C)(O)c1cnn2c(-c3ccc(F)c(-c4c(F)cccc4C#N)c3)cnc2n1 | inactive | –
33 | Nc1ccc(Oc2ccc(N)cc2)cc1 | inactive | –
34 | Nc1ccc(Cl)cc1N | – | 35.8 µM (active)
35 | Oc1ccc2ccc3cccc4ccc1c2c34 | inactive | –
36 | Cn1cc(-c2ccccc2)c(=O)c(-c2cccc(C(F)(F)F)c2)c1 | inactive | –
37 | Cc1cc(N=Nc2ccccc2C)ccc1N | – | 13 µM (active)
38 | C[C@]12C=CC3=C4CCC(=O)C=C4CC[C@H]3[C@@H]1CC[C@@H]2O | inactive | –
39 | O=C(Nc1ccccc1)c1ccccc1I | inactive | –
40 | CC(C)(C)C(O)(CCc1ccc(Cl)cc1)Cn1cncn1 (stereo not drawn) | inactive | –
41 | CCOc1cccc(C2(N3CCN(c4ccccc4)CC3)CCC(C)CC2)c1 (stereo not drawn) | inactive | –
42 | CCCCCCCCCCCCCN1CC(C)OC(C)C1 (stereo not drawn) | inactive | –
43 | CCC(C)c1ccc(O)cc1 (stereo not drawn) | inactive | –
44 | N#CC(Br)(Br)C(N)=O | inactive | –
45 | c1ccc(NNc2ccccc2)cc1 | inactive | –
46 | O=P(OCCCl)(OCCCl)OCCCl | inactive | –
47 | O=C(Oc1ccc(Br)cc1)N1CCN2CCC1CC2 | inactive | –
48 | Nc1ccc(Cc2ccc(N)cc2)cc1 | inactive | –
49 | Cc1ccc(N=C=O)cc1N=C=O | inactive | –
50 | Cc1cccc(N)c1N | inactive | –
51 | [As]#[In] | inactive | –
52 | O=[N+]([O-])c1ccc(Oc2ccc(Cl)cc2Cl)cc1 | inactive | –

These compounds were tested on ABC Transporter (ABCB11), ABCB11 (gene 8647) (assay: LTEA_HepaRG_ABCB11: Life Technologies and Expression Analysis (LTEA) Assay for ABC Transporter (ABCB11) using HepaRG (AID 2283463)). Settings: mRNA level, 48 h; actives raise or lower the signal.
Summary of the method: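 Using HepaRG cultures held in 0.5% DMSO, chemicals were tested at half-log dilutions from 100 uM for 48 h. Induction or suppression of ABCB11 mRNA, normalized to ACTB, GAPDH and POLR2A, was fitted bidirectionally against vehicle.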

Row | Structure (SMILES) | AC50 | outcome
53 | CNC(=O)Oc1cccc2c1OC(C)(C)C2 | 28.4 µM (active) | –
54 | CCCCCOC(=O)c1ccccc1C(=O)OCCCCC | – | inactive
55 | CC(C)N(Cc1ccccc1)C(=O)C(C)(C)C | – | inactive
56 | COP(=S)(OC)SCN1C(=O)c2ccccc2C1=O | – | inactive
57 | CC(C)(O)c1cnn2c(-c3ccc(F)c(-c4c(F)cccc4C#N)c3)cnc2n1 | 13.1 µM (active) | –
58 | Nc1ccc(Oc2ccc(N)cc2)cc1 | – | inactive
59 | Nc1ccc(Cl)cc1N | 19 µM (active) | –
60 | Oc1ccc2ccc3cccc4ccc1c2c34 | – | inactive
61 | Cn1cc(-c2ccccc2)c(=O)c(-c2cccc(C(F)(F)F)c2)c1 | – | inactive
62 | Cc1cc(N=Nc2ccccc2C)ccc1N | 4.58 µM (active) | –
63 | C[C@]12C=CC3=C4CCC(=O)C=C4CC[C@H]3[C@@H]1CC[C@@H]2O | 27.3 µM (active) | –
64 | O=C(Nc1ccccc1)c1ccccc1I | 23.3 µM (active) | –
65 | CC(C)(C)C(O)(CCc1ccc(Cl)cc1)Cn1cncn1 (stereo not drawn) | – | inactive
66 | CCOc1cccc(C2(N3CCN(c4ccccc4)CC3)CCC(C)CC2)c1 (stereo not drawn) | – | inactive
67 | CCCCCCCCCCCCCN1CC(C)OC(C)C1 (stereo not drawn) | – | inactive
68 | CCC(C)c1ccc(O)cc1 (stereo not drawn) | – | inactive
69 | N#CC(Br)(Br)C(N)=O | – | inactive
70 | c1ccc(NNc2ccccc2)cc1 | – | inactive
71 | Nc1ccc(N=Nc2ccccc2)cc1 | 13.8 µM (active) | –
72 | Cc1ccc(N)c(N)c1 | – | inactive
73 | O=P(OCCCl)(OCCCl)OCCCl | – | inactive
74 | Nc1ccc(Cc2ccc(N)cc2)cc1 | – | inactive
75 | Cc1ccc(N=C=O)cc1N=C=O | 20.2 µM (active) | –
76 | Cc1cccc(N)c1N | 62.6 µM (active) | –
77 | [As]#[In] | – | inactive
78 | O=[N+]([O-])c1ccc(Oc2ccc(Cl)cc2Cl)cc1 | 11.5 µM (active) | –
